Results filed as inconclusive are left out. Calls of active or inactive are those of the source. The calls were made as follows: active = hit-call score of the fitted dose curve at least 0.9, where 1 is the maximum; inconclusive = response in the unintended direction; inactive = score below 0.9.

The target of assay [1] is human Peroxisome Proliferator-activated Receptor delta (PPARd), PPARD (gene 5467) (UniProt Q03181). Nature of the assay: ATG_PPARd_TRANS: Attagene TRANS-FACTORIAL HepG2 Assay for human Peroxisome Proliferator-activated Receptor delta (PPARd) (AID 2283002). A digest of the protocol:
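Cell-based TRANS reporter: HepG2, transient MRTU transfection, 24 h exposure. Readout = reporter mRNA (RT-PCR/CE, 6-FAM). Gain-of-signal fit vs DMSO control.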

Assay [2] addresses Nuclear receptor subfamily 1 group I member 2 (Homo sapiens) (UniProt O75469). In words: ATG_PXR_TRANS: Attagene TRANS-FACTORIAL HepG2 Assay for human Pregnane X Receptor (PXR) (AID 2283008). A digest of the protocol: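 HepG2 transfected (FuGene 6) with GAL4-UAS reporter units + PXR-Gal4 chimera; dosed 24 h. Total RNA → oligo(dT) RT → PCR → 6-FAM primer extension → HpaI cut → CE. Gain-of-signal vs DMSO.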

Assay [3] deals with Retinoic acid receptor RXR-alpha (Homo sapiens) (UniProt P19793). In words: ATG_RXRa_TRANS: Attagene TRANS-FACTORIAL HepG2 Assay for human Retinoid X Receptor alpha (RXRa) (AID 2283012). Summed up:
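Read-out: fluorescent reporter-transcript fragments quantified by capillary electrophoresis after RT-PCR. Transiently transfected HepG2 cells carrying GAL4-UAS reporters and NR-GAL4 chimeras were exposed to chemical for 24 h; activity scored as increase over DMSO.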

Assay [4] concerns the target human Retinoid X Receptor beta (RXRb), RXRB (gene 6257) (UniProt P28702). Nature of the assay: ATG_RXRb_TRANS: Attagene TRANS-FACTORIAL HepG2 Assay for human Retinoid X Receptor beta (RXRb) (AID 2283013). A digest of the protocol:
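Read-out: reporter mRNA induction via RT-PCR plus capillary electrophoresis fluorescence, analysed as signal increase relative to DMSO. Cells were human HepG2, transiently transfected with GAL4-UAS reporter constructs and chimeric receptor-Gal4 fusions, dosed for 24 h.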

Assay [5] deals with human Retinoic Acid Receptor beta (RARb), RARB (gene 5915) (UniProt P10826). Nature of the assay: ATG_RARb_TRANS: Attagene TRANS-FACTORIAL HepG2 Assay for human Retinoic Acid Receptor beta (AID 2283004). Summed up:
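HepG2, transient MRTU transfection, NR–Gal4 chimera, 24 h treatment; RT-PCR plus CE fluorescence detection of reporter mRNA; gain of signal vs DMSO.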

Assay [6] deals with Retinoic acid receptor alpha (Homo sapiens) (UniProt P10276). Nature of the assay: ATG_RARa_TRANS: Attagene TRANS-FACTORIAL HepG2 Assay for human Retinoic Acid Receptor alpha (RARa) (AID 2283005). Summed up:
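Reporter transcripts, measured by RT-PCR with fluorescent labeling and capillary electrophoresis after 24 h dosing, reflect activity of an exogenous human RARa–GAL4 fusion in transiently transfected HepG2. Fitted for increase relative to DMSO.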

Assay [7] deals with Peroxisome proliferator-activated receptor gamma (Homo sapiens) (UniProt P37231). Nature of the assay: ATG_PPARg_TRANS: Attagene TRANS-FACTORIAL HepG2 Assay for human Peroxisome Proliferator-activated Receptor-gamma (PPARg) (AID 2283007). Summed up:
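Transient transfection of HepG2 with GAL4-UAS-driven reporter units; chemical dosing 24 h; total RNA → oligo(dT) RT → PCR with reporter primers → 6-FAM primer extension → HpaI digest 2 h 37 C → capillary electrophoresis. Positive direction vs DMSO.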

In assay [8] the target is human Retinoic Acid Receptor gamma (RARg), RARG (gene 5916) (UniProt P13631). Nature of the assay: ATG_RARg_TRANS: Attagene TRANS-FACTORIAL HepG2 Assay for human Retinoic Acid Receptor gamma (RARg) (AID 2283009). Summed up: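 Readout: reporter transcript levels via RT-PCR, 6-FAM primer-extension labelling, HpaI digestion and capillary electrophoresis. Cells: HepG2 carrying transfected RARg-GAL4 chimera plus UAS reporter set. Dosing 24 h; DMSO negative control.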
Chain of human Retinoic Acid Receptor gamma (RARg), RARG (gene 5916) (P13631 whole entry, looked up, the tested form may be a part): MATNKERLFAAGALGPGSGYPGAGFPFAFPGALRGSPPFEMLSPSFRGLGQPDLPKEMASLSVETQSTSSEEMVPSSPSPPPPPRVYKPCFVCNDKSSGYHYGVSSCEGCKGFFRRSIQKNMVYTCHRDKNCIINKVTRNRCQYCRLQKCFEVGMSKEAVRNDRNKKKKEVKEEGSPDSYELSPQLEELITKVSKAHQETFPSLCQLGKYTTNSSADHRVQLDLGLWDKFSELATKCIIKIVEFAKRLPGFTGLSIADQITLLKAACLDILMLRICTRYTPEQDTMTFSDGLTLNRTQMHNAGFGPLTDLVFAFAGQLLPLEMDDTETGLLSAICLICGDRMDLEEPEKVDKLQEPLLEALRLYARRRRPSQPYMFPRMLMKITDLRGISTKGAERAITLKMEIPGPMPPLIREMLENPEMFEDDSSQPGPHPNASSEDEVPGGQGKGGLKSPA

Assay [9] has as its target human Thyroid Receptor alpha (THRa1), THRA (gene 7067) (UniProt P10827). In words: ATG_THRa1_TRANS: Attagene TRANS-FACTORIAL HepG2 Assay for human Thyroid Receptor alpha (THRa1) (AID 2283014). A digest of the protocol:
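First, HepG2 cells receive multiple GAL4-UAS reporter units and the chimeric receptor. They are then dosed for 24 h, after which RNA is reverse-transcribed, amplified, labelled, HpaI-cut and sized by capillary electrophoresis; gain relative to DMSO is scored.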

Assay [10] addresses human RAR-related Orphan Receptor gamma (RORg), RORC (gene 6097) (UniProt P51449). Nature of the assay: ATG_RORg_TRANS: Attagene TRANS-FACTORIAL HepG2 Assay for human RAR-related Orphan Receptor gamma (RORg) (AID 2283011). A digest of the protocol: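 Activity is scored as increase in GAL4-UAS reporter mRNA over DMSO, detected by fluorescent RT-PCR and capillary electrophoresis in HepG2 cells transiently expressing a RORg-Gal4 chimera, 24 h after dosing.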

For assay [11], the target named is human RAR-related Orphan Receptor beta (RORb), RORB (gene 6096) (UniProt Q92753). In words: ATG_RORb_TRANS: Attagene TRANS-FACTORIAL HepG2 Assay for human RAR-related Orphan Receptor beta (RORb) (AID 2283010). A digest of the protocol:
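HepG2, transient MRTU transfection (GAL4-UAS reporters, exogenous NR-Gal4 chimeras); 24 h compound exposure; total RNA → RT-PCR → 6-FAM primer extension → HpaI digest → CE fluorescence. Positive direction vs DMSO baseline.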

Chain of human Retinoid X Receptor beta (RXRb), RXRB (gene 6257) (P28702 whole entry, looked up, the tested form may be a part): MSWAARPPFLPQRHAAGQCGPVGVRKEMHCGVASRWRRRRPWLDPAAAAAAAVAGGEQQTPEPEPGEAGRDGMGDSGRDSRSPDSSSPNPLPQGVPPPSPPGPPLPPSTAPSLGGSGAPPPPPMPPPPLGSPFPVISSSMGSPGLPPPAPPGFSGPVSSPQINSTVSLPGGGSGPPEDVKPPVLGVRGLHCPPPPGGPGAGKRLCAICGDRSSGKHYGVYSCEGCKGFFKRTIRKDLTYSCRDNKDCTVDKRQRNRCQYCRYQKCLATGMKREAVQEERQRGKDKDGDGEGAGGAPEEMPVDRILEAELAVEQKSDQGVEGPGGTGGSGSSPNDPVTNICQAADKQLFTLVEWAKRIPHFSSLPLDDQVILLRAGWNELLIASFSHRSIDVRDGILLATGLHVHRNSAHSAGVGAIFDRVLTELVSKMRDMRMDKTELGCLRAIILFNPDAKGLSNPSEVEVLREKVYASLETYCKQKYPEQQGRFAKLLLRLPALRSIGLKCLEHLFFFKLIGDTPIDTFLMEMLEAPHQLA
Chain of Peroxisome proliferator-activated receptor gamma (Homo sapiens) (P37231 whole entry, looked up, the tested form may be a part): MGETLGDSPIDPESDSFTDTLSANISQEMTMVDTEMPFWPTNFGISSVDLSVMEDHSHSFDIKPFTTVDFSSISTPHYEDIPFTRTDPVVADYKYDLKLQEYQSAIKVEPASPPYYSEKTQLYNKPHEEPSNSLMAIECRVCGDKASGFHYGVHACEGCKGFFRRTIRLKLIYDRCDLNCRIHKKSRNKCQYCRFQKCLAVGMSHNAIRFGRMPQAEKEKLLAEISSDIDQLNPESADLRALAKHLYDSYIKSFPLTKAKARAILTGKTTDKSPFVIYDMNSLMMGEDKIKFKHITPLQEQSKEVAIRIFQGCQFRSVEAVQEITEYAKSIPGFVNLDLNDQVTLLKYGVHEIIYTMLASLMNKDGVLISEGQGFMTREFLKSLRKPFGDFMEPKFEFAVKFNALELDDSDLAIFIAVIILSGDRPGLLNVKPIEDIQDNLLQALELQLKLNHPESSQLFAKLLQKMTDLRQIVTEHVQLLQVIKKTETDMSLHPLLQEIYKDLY
Chain of human Peroxisome Proliferator-activated Receptor delta (PPARd), PPARD (gene 5467) (Q03181 whole entry, looked up): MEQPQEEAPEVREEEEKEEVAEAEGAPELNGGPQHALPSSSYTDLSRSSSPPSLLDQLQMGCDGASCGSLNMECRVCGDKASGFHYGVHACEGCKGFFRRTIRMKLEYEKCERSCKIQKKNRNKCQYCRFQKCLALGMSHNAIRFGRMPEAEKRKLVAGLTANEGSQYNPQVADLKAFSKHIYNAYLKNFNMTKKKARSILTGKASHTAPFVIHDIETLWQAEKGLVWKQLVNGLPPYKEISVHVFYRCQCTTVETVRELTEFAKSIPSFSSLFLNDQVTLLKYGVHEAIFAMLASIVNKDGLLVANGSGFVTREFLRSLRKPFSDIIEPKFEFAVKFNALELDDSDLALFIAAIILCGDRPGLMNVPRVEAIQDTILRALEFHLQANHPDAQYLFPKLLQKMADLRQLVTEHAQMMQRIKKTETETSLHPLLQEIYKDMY
Chain of human RAR-related Orphan Receptor gamma (RORg), RORC (gene 6097) (P51449 whole entry, looked up, the tested form may be a part): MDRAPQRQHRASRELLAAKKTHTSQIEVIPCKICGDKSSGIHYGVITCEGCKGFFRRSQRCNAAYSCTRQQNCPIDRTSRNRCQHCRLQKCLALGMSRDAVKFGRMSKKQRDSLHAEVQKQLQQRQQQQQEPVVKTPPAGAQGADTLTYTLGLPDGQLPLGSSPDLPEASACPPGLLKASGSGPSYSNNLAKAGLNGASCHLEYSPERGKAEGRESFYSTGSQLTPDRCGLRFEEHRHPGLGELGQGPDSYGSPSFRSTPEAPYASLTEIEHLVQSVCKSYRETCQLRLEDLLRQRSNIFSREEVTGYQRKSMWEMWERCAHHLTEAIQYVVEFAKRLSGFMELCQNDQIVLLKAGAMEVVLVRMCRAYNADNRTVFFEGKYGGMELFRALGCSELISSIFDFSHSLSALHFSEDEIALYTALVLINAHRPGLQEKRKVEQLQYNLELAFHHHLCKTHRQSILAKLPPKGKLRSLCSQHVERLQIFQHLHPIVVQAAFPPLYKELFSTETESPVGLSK
Chain of Retinoic acid receptor RXR-alpha (Homo sapiens) (P19793 whole entry, looked up, the tested form may be a part): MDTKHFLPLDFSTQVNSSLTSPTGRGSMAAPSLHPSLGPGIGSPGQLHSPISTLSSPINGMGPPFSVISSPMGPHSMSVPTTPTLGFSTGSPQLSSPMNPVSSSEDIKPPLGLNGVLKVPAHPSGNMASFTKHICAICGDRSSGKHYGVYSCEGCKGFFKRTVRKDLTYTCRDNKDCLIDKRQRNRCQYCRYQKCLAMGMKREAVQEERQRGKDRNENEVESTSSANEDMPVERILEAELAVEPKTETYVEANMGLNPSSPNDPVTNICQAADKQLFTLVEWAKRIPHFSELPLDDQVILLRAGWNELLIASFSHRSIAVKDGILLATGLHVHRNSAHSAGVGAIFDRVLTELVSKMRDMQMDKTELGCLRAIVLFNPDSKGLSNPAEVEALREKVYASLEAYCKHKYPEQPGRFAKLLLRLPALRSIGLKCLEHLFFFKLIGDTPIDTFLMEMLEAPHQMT
Chain of human Thyroid Receptor alpha (THRa1), THRA (gene 7067) (P10827 whole entry, looked up, the tested form may be a part): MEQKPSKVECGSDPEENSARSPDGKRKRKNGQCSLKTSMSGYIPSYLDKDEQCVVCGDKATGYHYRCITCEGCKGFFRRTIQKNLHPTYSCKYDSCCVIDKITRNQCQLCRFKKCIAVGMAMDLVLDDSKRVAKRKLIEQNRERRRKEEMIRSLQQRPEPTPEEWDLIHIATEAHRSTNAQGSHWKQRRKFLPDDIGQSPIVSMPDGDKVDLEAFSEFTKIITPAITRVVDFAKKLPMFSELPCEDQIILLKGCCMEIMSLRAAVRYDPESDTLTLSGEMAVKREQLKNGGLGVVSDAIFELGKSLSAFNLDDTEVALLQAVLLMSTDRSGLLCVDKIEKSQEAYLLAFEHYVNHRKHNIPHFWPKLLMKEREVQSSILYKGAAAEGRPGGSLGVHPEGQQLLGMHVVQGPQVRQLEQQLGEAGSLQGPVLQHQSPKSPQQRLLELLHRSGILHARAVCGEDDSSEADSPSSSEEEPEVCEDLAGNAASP
Chain of Nuclear receptor subfamily 1 group I member 2 (Homo sapiens) (O75469 whole entry, looked up, the tested form may be a part): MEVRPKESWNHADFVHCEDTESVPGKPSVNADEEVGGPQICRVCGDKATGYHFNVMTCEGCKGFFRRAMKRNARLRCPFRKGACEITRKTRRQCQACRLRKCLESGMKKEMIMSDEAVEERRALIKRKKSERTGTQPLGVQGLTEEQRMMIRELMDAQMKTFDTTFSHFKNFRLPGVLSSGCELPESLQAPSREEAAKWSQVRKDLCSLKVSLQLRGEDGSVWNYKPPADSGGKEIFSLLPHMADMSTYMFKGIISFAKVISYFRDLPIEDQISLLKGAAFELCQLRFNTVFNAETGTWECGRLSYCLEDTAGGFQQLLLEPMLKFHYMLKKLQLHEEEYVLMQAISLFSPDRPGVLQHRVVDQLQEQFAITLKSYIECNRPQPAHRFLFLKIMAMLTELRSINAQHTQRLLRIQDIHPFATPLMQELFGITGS
Chain of human RAR-related Orphan Receptor beta (RORb), RORB (gene 6096) (Q92753 whole entry, looked up, the tested form may be a part): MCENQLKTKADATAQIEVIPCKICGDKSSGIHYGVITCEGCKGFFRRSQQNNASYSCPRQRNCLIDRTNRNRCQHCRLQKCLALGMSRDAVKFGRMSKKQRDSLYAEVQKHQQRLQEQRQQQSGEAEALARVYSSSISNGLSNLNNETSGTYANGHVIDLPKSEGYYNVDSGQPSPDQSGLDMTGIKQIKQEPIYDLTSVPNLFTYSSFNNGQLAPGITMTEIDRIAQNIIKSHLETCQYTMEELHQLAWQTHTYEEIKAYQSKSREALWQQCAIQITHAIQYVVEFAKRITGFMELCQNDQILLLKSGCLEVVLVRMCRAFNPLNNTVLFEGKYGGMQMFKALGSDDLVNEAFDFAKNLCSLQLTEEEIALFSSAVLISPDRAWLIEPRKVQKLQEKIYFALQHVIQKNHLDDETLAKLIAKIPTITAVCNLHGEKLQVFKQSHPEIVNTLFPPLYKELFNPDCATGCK
Chain of Retinoic acid receptor alpha (Homo sapiens) (P10276 whole entry, looked up, the tested form may be a part): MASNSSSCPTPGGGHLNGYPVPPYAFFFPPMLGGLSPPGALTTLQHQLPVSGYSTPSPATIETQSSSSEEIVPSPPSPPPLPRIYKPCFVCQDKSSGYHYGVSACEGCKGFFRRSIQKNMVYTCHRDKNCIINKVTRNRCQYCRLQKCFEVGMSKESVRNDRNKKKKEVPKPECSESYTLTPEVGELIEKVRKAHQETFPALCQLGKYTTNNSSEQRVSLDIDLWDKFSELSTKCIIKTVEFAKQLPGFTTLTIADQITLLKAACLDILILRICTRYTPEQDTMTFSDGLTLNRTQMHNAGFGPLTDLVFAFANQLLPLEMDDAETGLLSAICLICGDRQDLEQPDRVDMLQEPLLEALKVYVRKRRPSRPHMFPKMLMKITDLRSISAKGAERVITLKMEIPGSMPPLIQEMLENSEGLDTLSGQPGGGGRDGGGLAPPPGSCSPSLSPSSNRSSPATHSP

For the compound `CC(CO)(CO)[N+](=O)[O-]`, the compound was called inactive in assay [1], in assay [2], in [3] and in assay [4].
Take `CCCCCC1C(=O)CCC1CC(=O)OC` (stereo not given): the compound was called inactive in [5], in assay [6], in [7], in assay [2], in assay [8] and in [3]. The compound was called inactive in [4] and in assay [9].
`O=C(O)c1ccccc1O`: the call in assay [6], in assay [7], in [2], in assay [10] and in [3] was inactive.
With `CC(=O)C1C(=O)C=C(C)OC1=O` (stereo not given), the compound was called inactive in assay [5], in assay [6], in assay [8], in [10], in assay [3] and in assay [9].
For orientation: AC50 means the concentration giving half of the maximal activity seen. For `C=C/C(C)=C/C/C=C(\C)CCC=C(C)C`, the call in [1] and in assay [4] was inactive. Also, the concentration at half-maximal activity (AC50) in assay [2] was 6.85 µM (active).
Turning to `CC(C)(C)c1cc(CCC(=O)OCCSCCOC(=O)CCc2cc(C(C)(C)C)c(O)c(C(C)(C)C)c2)cc(C(C)(C)C)c1O`, the compound was classed as inactive in assay [1], in [2], in assay [10], in [3] and in [9]. The AC50 in [4] was 33.9 µM (active).
Turning to `CC(O)CN` (stereo not given), the call in assay [7], in assay [2], in assay [8] and in assay [3] was inactive.
As for `O=C1OCc2ccccc21`, the outcome in assay [1], in assay [10] and in assay [3] was inactive.
Consider `Cc1ccc(C(C)(C)O)cc1`, for which the result in assay [2], in [11], in [10] and in assay [3] was inactive.
As for `CC1=CCC(=C(C)C)CC1`, the result in assay [7], in [3] and in [4] was inactive. Moreover, the AC50 in assay [2] is 6.82 µM (active).
Regarding `C=CCOCC(O)CO` (stereo not given), the compound was classed as inactive in [2], in assay [10] and in [3].
Regarding `CC/C=C\CCCCO`, the result in assay [2], in assay [11], in assay [10], in [3] and in [9] was inactive.
Regarding `CCCC1CCOC(C)S1` (stereo not given), the call in assay [2], in assay [10] and in assay [3] was inactive.
`CCC(C)COC(=O)CC(C)C` (stereo not given): the compound was called inactive in assay [7], in [2], in assay [11], in [3], in assay [4] and in assay [9].
Turning to `NC(N)=S`, the outcome in assay [11], in assay [10] and in assay [9] was inactive.
On to `CCCCCCC(O)CCOC(C)=O` (stereo not given), for which the result in assay [7], in assay [10], in assay [3] and in assay [4] was inactive. The AC50 in assay [2] is 15.2 µM (active).
With `CCCOC(=O)CC`, the call in assay [7], in [11], in assay [3], in assay [4] and in assay [9] was inactive.
As to `CCCCN(CCCC)CCCCCCN(CCCC)CCCC`, the compound was called inactive in [7], in [11] and in assay [9].
In the case of `CC(C)CCOC(=O)CC(C)C`, the result in [7], in assay [2], in assay [11], in [3] and in assay [9] was inactive. Also, the AC50 in assay [4] was 100 µM (active).
`c1ccc2scnc2c1`: the compound was called inactive in [7], in assay [2], in assay [10], in assay [4] and in assay [9].
Consider `CCCCC(CC)COCCO` (stereo not given), for which the outcome in assay [7], in assay [2], in assay [11], in assay [3] and in assay [9] was inactive. In addition, the AC50 in assay [4] is 100 µM (active).
`CCC(CC)CO`: the call in [7], in assay [2], in assay [4] and in assay [9] was inactive.
Regarding `CCCc1ccc(N)cc1`, the call in assay [7] and in assay [3] was inactive.
Regarding `CCCCCC1CCC(=O)O1` (stereo not given), the compound was classed as inactive in assay [2], in [3] and in assay [4].
As for `CCOC(=O)CC1(C)OCC(C)O1` (stereo not given), the compound was called inactive in [2], in [8], in assay [3] and in assay [9].
Regarding `Cc1ccccc1S`, the AC50 in assay [7] is 41.6 µM (active). For the same compound, the call in assay [2], in [10], in [4] and in [9] was inactive.
Turning to `C=COCC1CCC(COC=C)CC1` (stereo not given), the outcome in [2], in assay [11], in assay [3], in [4] and in assay [9] was inactive.
As for `CC1=CCC(C(C)C)=CC1`, the outcome in assay [3] and in assay [4] was inactive.
Regarding `CC(=O)CCC(=O)O`, the call in assay [2], in assay [10], in [3], in [4] and in assay [9] was inactive.
As to `O=C(O)c1ccco1`, the result in assay [2], in assay [3] and in [4] was inactive.
`CC(C)OB(OC(C)C)OC(C)C`: the outcome in assay [7], in assay [2], in [10] and in assay [9] was inactive.
As to `CCCC[N+](C)(CCCC)CCCC`, the compound was classed as inactive in assay [10], in [3] and in assay [4].
Take `CC1=CC(O)CC(C)(C)C1` (stereo not given): the result in [2] and in assay [3] was inactive.
Turning to `Cc1ccncc1`, the result in [2], in assay [3] and in assay [9] was inactive.
For `CC(C)N(c1ccccc1)C(C)C`, the call in assay [2], in assay [10], in [4] and in [9] was inactive.
Take `O=C1CCCCCCCCCCCC(=O)OCCO1`: the compound was called inactive in assay [7], in assay [2], in [10] and in assay [9].

Values taken from PubChem BioAssay (EPA / NIEHS).
